Reference: PubChem BioAssay (NCATS)
Results filed as inconclusive are left out. Activity calls are given as the source filed them. The call rests on the fitted dose curve; in most records, active means well fitted curve in the direction sought with a large enough effect; inconclusive means small, poorly fitted or top-dose-only effect, or another doubt; inactive means no such curve, though single readings can be large; an effect the other way counts as inactive or inconclusive.

Tests used:
[1] = qHTS of pediatric cancer cell lines to identify multiple opportunities for drug repurposing: Primary screen for RD cells (AID 1347104); further: nearly all actives have a fitted effect of over 55% in size
In short: (§1)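 Cells seeded at 500-1,000 cells/well in growth media, rested 5 hours at 37 degrees C, 5% CO2, then dosed; MIPE compounds at 11-point (from 0.78 nM) and NPC at 8-point (from 0.59 nM) final concentrations. Viability by CellTiter-Glo luminescence after 48 hours.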

[2] = qHTS of pediatric cancer cell lines to identify multiple opportunities for drug repurposing: Primary screen for MG 63 (6-TG R) cells (AID 1347105); further: nearly all actives have a fitted effect of over 50% in size
In short: as §1

[3] = qHTS of pediatric cancer cell lines to identify multiple opportunities for drug repurposing: Primary screen for control Hh wild type fibroblast cells (AID 1347106);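 further: series mostly up to about 46 µM; a drop in luminescence marks cytotoxicity and a rise apparent proliferation; nearly all actives have a fitted effect of over 55% in size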
In short: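 Viability after 48 h compound treatment at 37C, 500-1,000 cells/well, read as ATP luminescence with CellTiter-Glo. Primary screens used 11-point (MIPE, 0.78 nM-46 µM) or 8-point (NPC, 0.59 nM-46 µM) final concentrations; follow-up screens used 11-point dilutions.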

[4] = qHTS of pediatric cancer cell lines to identify multiple opportunities for drug repurposing: Primary screen for Rh30 cells (AID 1347107); further: series mostly up to about 46 µM; nearly all actives have a fitted effect of over 75% in size
In short: (§2)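 Cells (500-1,000/well) rested 5 h, then received compounds for 48 h; metabolically active cells were measured by CellTiter-Glo luminescence. Final concentrations spanned up to 46 µM (MIPE, 11-point) or 0.59 nM-46 µM (NPC, 8-point) in primary screens, 11-point in follow-ups.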

[5] = qHTS of pediatric cancer cell lines to identify multiple opportunities for drug repurposing: Primary screen for Rh41 cells (AID 1347108);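 further: series mostly up to about 46 µM; luminescence drop marks cytotoxic hits; nearly all actives have a fitted effect of over 70% in size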
In short: as §1

[6] = qHTS of pediatric cancer cell lines to identify multiple opportunities for drug repurposing: Confirmatory screen for NB1643 cells (AID 1347109); further: nearly all actives have a fitted effect of over 45% in size
In short: as §2

[7] = qHTS of pediatric cancer cell lines to identify multiple opportunities for drug repurposing: Confirmatory screen for A673 cells (AID 1347110);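 further: cells exposed to compound for 48 h before the viability read; nearly all actives have a fitted effect of over 65% in size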
In short: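 A673 cells seeded at 500-1,000 cells/well, rested 5 h, then dosed; primary MIPE 11-point (0.78 nM to 46 µM), NPC (0.59 nM to 46 µM); confirmatory 11-point. CellTiter-Glo luminescence after 48 h.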

[8] = qHTS of pediatric cancer cell lines to identify multiple opportunities for drug repurposing: Confirmatory screen for BT-12 cells (AID 1347112); further: nearly all actives have a fitted effect of over 55% in size
In short: as §2

[9] = qHTS of pediatric cancer cell lines to identify multiple opportunities for drug repurposing: Confirmatory screen for LAN-5 cells (AID 1347113); further: nearly all actives have a fitted effect of over 65% in size
In short: as §2

[10] = qHTS of pediatric cancer cell lines to identify multiple opportunities for drug repurposing: Confirmatory screen for DAOY cells (AID 1347114); further: nearly all actives have a fitted effect of over 65% in size
In short: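 Viability measured as metabolically active cells via CellTiter-Glo luminescence following 48 hours of compound exposure, 11-point dilutions in confirmatory testing. 500-1,000 cells/well plated 5 hours before dosing; controls were DMSO and 2.3 µM bortezomib.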

[11] = qHTS of pediatric cancer cell lines to identify multiple opportunities for drug repurposing: Confirmatory screen for BT-37 cells (AID 1347117); further: nearly all actives have a fitted effect of over 55% in size
In short: as §2

[12] = qHTS of pediatric cancer cell lines to identify multiple opportunities for drug repurposing: Confirmatory screen for MG 63 (6-TG R) cells (AID 1347119); further: nearly all actives have a fitted effect of over 55% in size
In short: as §2

[13] = qHTS of pediatric cancer cell lines to identify multiple opportunities for drug repurposing: Confirmatory screen for control Hh wild type fibroblast cells (AID 1347121); further: nearly all actives have a fitted effect of over 70% in size
In short: as §2

[14] = qHTS of pediatric cancer cell lines to identify multiple opportunities for drug repurposing: Confirmatory screen for U-2 OS cells (AID 1347122); further: nearly all actives have a fitted effect of over 65% in size
In short: as §2

[15] = qHTS of pediatric cancer cell lines to identify multiple opportunities for drug repurposing: Confirmatory screen for Rh41 cells (AID 1347123);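 further: 48 h compound exposure; nearly all actives have a fitted effect of over 60% in size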
In short: as §2

[16] = qHTS of pediatric cancer cell lines to identify multiple opportunities for drug repurposing: Confirmatory screen for RD cells (AID 1347124)
In short: as §2

[17] = qHTS of pediatric cancer cell lines to identify multiple opportunities for drug repurposing: Confirmatory screen for Saos-2 cells (AID 1347127); further: nearly all actives have a fitted effect of over 60% in size
In short: as §2

[18] = qHTS of pediatric cancer cell lines to identify multiple opportunities for drug repurposing: Confirmatory screen for OHS-50 cells (AID 1347128)
In short: as §2

Measured: Potency

COC(=O)c1c(Cl)c(Cl)c(C(=O)OC)c(Cl)c1Cl
inactive: [1] | [2] | [3] | [4] | [5]

CCOc1c(N2CCOCC2)cnn(C)c1=O
inactive: [1] | [2] | [3] | [4] | [5]

CSCC[C@H](NC(=O)[C@H](Cc1c[nH]c2ccccc12)NC(=O)CCNC(=O)OC(C)(C)C)C(=O)N[C@@H](CC(=O)O)C(=O)N[C@@H](Cc1ccccc1)C(N)=O
inactive: [1] | [2] | [3] | [4] | [5]

Clc1ccc2c(c1)Nc1ccccc1S2
inactive: [1] | [2] | [3] | [4] | [5]

CC(C(=O)O)c1ccc(/C=C2\CCCCC2=O)cc1 (configuration not stated)
inactive: [1] | [2] | [3] | [4] | [5]

CC(=O)N(CC(=O)N(C)C)c1ccccc1
inactive: [1] | [2] | [3] | [4] | [5]

CCCC(=O)Nc1ccc(O)c(C(C)=O)c1
inactive: [1] | [2] | [3] | [4] | [5]

C[C@]12CCC(=O)C=C1CC[C@@H]1[C@@H]2[C@@H](O)C[C@@]2(C)[C@H]1CC[C@]2(O)C(=O)COC(=O)CCC(=O)O
inactive: all assays above

OC1(c2ccc(Cl)cc2)CCNCC1
inactive: [1] | [2] | [3] | [4] | [5]

CC(NN)c1ccccc1 (configuration not stated)
inactive: [1] | [2] | [3] | [5]
